Test results from ChEMBL document CHEMBL1157539, “Thousands of chemical starting points for antimalarial lead identification” (Nature, 2010).

Columns and labels:
Format in all cases: functional
Plasmodium falciparum [1] = experiment: GSK_TCMDC: Inhibition of Plasmodium falciparum 3D7 in whole red blood cells, using parasite LDH activity as an index of growth. Test compounds present at 2uM
Plasmodium falciparum [2] = experiment: GSK_TCMDC: Inhibition of Plasmodium falciparum Dd2 in whole red blood cells, using parasite LDH activity as an index of growth. Test compounds present at 2uM
HepG2 = experiment: GSK_TCMDC: Percent inhibition of human HepG2 cell line. Test compounds present at 10uM.

SMILES | Inhibition (Plasmodium falciparum [1]) | Inhibition (Plasmodium falciparum [2]) | Inhibition (HepG2)
Cc1cc(N[C@@H](Cc2ccccc2)C(=O)NCc2cccc(F)c2)nc(Nc2ccccc2)n1.O=C(O)C(F)(F)F | 100% | 92% | 20%
O=C(NC1CCCC1)c1ccc(N2CCC(NCc3cccc(C(F)(F)F)c3)CC2)cc1 | 87% | 75% | 11%
FC(F)(F)c1ccc2[nH]c(-c3ccc(-c4ccc(CNCCc5ccncc5)cc4)cc3)nc2c1.O=C(O)C(F)(F)F | 100% | 100% | 26%
COc1ccccc1C1CCN(C2CCC(NC(=O)/C=C/c3ccc(C(F)(F)F)cc3F)CC2)CC1 (centres undefined) | 95% | 2% | 63%
Cc1cccc2nc(-c3ccc(-c4cccc(NC(=O)Nc5cccc(C#N)c5)c4)cc3)[nH]c12 | 100% | 86% | 25%
Cc1ccc(NC(=O)c2c(C)noc2-c2snnc2C)cc1 | 92% | 71% | 1%
COc1ccc(-c2cccc(NC(=O)c3ccc(Cl)cc3)c2)cc1CN(C)CCN(C)C.O=C(O)C(F)(F)F | 99% | 61% | 37%
Cc1cc(NC(=O)c2sc3ccccc3c2O)no1 | 96% | 25% | 6%
COc1ccc(S(=O)(=O)N2CCC(NS(=O)(=O)c3ccc(F)cc3)CC2)cc1 | 80% | 0% | 3%
O=C(c1ccccc1NN=C1C(=O)N(c2ccccc2)N=C1c1ccccc1)N1CCOCC1 | 97% | 2% | 0%
NCCNC(=O)c1ccc(-c2cnc3[nH]cc(-c4ccc(C(N)=O)cc4)c3c2)cc1 | 99% | 98% | 2%
COc1ccc(NC(=O)c2ccc(-c3ccc(-c4cccnc4)cc3)c(C)c2)cc1OCCN(C)C.Cl | 99% | 73% | 24%
COc1cc2nc(SCCCC#N)n(C3CCCCCC3)c(=N)c2cc1OC | 89% | 9% | 0%
c1ccc2oc(-c3cc4ccncc4cc3OC3CCNCC3)cc2c1 | 100% | 96% | 11%
COc1ccc(CN2CCCC(N3CC4(OC3=O)c3ccccc3-c3ccccc34)C2)c(O)c1 (centres undefined) | 92% | 34% | 14%
Cl.Oc1ccc2[nH]c(-c3cccs3)nc2c1CN1CCC(O)(c2ccccc2)CC1 | 93% | 69% | 10%
NCC1CCCN1Cc1ccc(-c2ccc(-c3nc4ccccc4[nH]3)s2)cc1.O=C(O)C(F)(F)F (centres undefined) | 98% | 97% | 17%
CC(C)N1CCC(N(Cc2ccc(-c3ccc(C(F)(F)F)cc3)cc2)C(=O)Cn2c(CCc3cccc(F)c3F)cc(=O)c3c2CCC3)CC1.O=C(O)C(O)C(O)C(=O)O | 100% | 62% | 30%
CC(C)c1ccc(NC(=O)c2ccc(C(=O)NC3CCN(Cc4ccccc4)CC3)cc2)cc1.O=C(O)C(F)(F)F | 88% | 7% | 30%
CC(C)(C)c1cc(C(=O)N2CCN(c3nccnc3C#N)CC2)n(Cc2ccccc2)n1 | 100% | 93% | 0%
CCCCOC(=O)C1=C(C)NC2=C(C(=O)CC(c3ccc(OC)c(OC)c3)C2)C1c1ccc(O)cc1 (centres undefined) | 90% | 75% | 0%
CN(C)c1ccc(-c2cscc2C(=O)NC2CCCN(Cc3cccnc3)C2)cc1.O=C(O)C(F)(F)F (centres undefined) | 89% | 70% | 5%
CN(C)CCCOc1ccc(CN2CC[C@H](NC(=O)c3ccc(Cl)c(Cl)c3)C2)c2ccccc12.O=C(O)C(F)(F)F | 100% | 97% | 81%
COc1ccc(Nc2nccc(NCCNC(=O)c3cc4ccccc4s3)n2)cc1 | 98% | 7% | 6%
Cc1cc(CNCCCCCCNCc2ccc(-c3ccccc3)cc2)ccc1O | 98% | 0% | 90%
Cc1cc(NCCC(=O)NCc2cccc(F)c2)nc(NCCc2ccc(F)cc2)n1.O=C(O)C(F)(F)F | 89% | 2% | 0%
CC1CCc2c(C(=O)Nc3c(F)cc(F)cc3Br)csc2C1 (centres undefined) | 96% | 59% | 0%
Oc1ccc(Cl)cc1Nc1nc(C(F)(F)F)nc2ccccc12 | 86% | 63% | 16%
